BAZ2B inh – blocks human BAZ2B. Q9UIF8. AlphaScreen BAZ2B-H3K14Ac peptide displacement. Potency, µM (top dose mostly 114 µM), actives largely listed as inhibitors. hit rate 4.4% among 360,000. AID 504333; note: nearly all actives have a fitted effect of over 60% in size
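Complex of BAZ2B and biotin-H3K14Ac (50 nM apiece) forms over 30 min at RT, then faces library compounds up to 110 uM for another 30 min; AlphaScreen beads added, 20 min dark incubation, luminescence read.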
GCN5L2 inh – inhibitors of human GCN5L2 histone acetyltransferase. Q92830. GCN5L2 HAT assay, ThioGlo1 CoA-SH fluorescence. Potency, µM (highest dose often 58.9 µM), usual class: inhibitors. hit rate 0.21% among 390,000
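GCN5L2 (20nM final) in 50mM HEPES, 0.1mM EDTA pH 7.5, 0.01% Tween-20 was preincubated 15 min at room temperature with compound, then given ThioGlo1 (50uM), H3(1-25) peptide (75uM) and acetyl-CoA (70uM); CoA-thiol fluorescence (Ex340/Em540) was read at 0 and 20 min.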
PLK1 PBD block – PLK1 (human) polo-box domain binding inhibition; P53350; Potency, µM, actives largely listed as inhibitors; Plk1 PBD binding of FITC phosphopeptide, fluorescence polarization; hit rate 2.8% among 360,000; note: series mostly up to about 57 µM; nearly all actives have a fitted effect of over 65% in size
JMJD2A Tudor inh – inhibitors of human JMJD2A Tudor domain; hit rate 4.4% among 390,000; AID 504339; Potency, µM (highest dose often 114 µM), actives largely listed as inhibitors; AlphaScreen JMJD2A-Tudor / H3K4me3 peptide binding; note: nearly all actives have a fitted effect of over 50% in size
Target sequence (O75164 whole entry, looked up, the tested form may be a part): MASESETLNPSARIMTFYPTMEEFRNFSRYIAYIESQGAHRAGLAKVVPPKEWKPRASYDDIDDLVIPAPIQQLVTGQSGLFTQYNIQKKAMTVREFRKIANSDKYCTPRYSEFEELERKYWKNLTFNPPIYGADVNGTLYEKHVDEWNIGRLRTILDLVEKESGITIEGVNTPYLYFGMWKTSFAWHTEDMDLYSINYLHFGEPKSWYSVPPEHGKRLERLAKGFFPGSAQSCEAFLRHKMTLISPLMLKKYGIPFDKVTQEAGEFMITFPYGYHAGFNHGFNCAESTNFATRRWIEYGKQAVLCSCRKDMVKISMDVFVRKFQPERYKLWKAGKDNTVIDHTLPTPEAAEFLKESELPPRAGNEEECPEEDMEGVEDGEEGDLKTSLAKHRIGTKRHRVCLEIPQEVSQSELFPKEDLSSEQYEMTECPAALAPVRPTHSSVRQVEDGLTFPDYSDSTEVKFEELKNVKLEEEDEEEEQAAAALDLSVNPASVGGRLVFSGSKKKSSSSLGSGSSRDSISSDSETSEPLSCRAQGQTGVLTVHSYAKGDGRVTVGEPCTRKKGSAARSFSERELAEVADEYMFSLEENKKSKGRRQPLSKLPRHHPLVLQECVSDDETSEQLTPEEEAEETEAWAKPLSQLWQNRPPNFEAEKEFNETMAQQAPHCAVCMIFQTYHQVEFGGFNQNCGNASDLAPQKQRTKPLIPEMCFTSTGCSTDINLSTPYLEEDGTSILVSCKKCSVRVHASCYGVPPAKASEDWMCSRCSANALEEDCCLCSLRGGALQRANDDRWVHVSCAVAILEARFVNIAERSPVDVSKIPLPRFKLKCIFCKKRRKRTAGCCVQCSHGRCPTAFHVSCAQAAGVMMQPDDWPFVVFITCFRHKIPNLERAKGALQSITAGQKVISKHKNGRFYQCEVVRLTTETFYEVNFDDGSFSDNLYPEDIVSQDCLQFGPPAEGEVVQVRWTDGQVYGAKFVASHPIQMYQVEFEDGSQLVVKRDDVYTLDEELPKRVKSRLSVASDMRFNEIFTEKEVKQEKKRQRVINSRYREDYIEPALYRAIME
PI5P4Ka inh – PI5P4K alpha (human) kinase inhibition. P48426. AID 652105. max response, %. hit rate 1.2% among 330,000. PI5P4Kalpha enzyme, ADP-Glo luminescence, 60 min; active compounds read low; active = max response of -50% or lower; inconclusive = between -30% and -50%; inactive = -30% or higher; note: value at the top dose of about 77 µM
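Reactions run in 0.038 M HEPES pH 7.4, 0.28 mM EGTA, 0.1% CHAPS and 5% DMSO, with PI5P4Kalpha, substrate, compound and 5 microM ATP final, one hour at room temperature. Readout is ADP-Glo luminescence.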
HP1b chromo inh – inhibitors of HP1-beta chromodomain binding to methylated histone tails; P83916; hit rate 0.56% among 390,000; Potency, µM (top dose mostly 114 µM), hits mostly inhibitors; AlphaScreen HP1-beta / biotin-H3K9me3 peptide binding; AID 540317; note: nearly all actives have a fitted effect of over 70% in size
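AlphaScreen: HP1-beta (50 nM) preformed 30 min with biotin-H3(1-18)K9me3 peptide (50 nM) in PBS pH 7.4, 0.01% Tween-20. Compound added for 30 min at RT, then streptavidin donor/nickel chelate acceptor beads (10 ug/mL) for 30 min.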
Large screens that a line does not name were inactive. Shown are actives, neighbours in structure and some others; about 7% of the full set was active somewhere. Unless noted, calls come from the whole dose curve; as a rule, active = well fitted curve in the direction sought with a large enough effect; inconclusive = small, poorly fitted or top-dose-only effect, or another doubt; inactive = no such curve, though single readings can be large; an effect the other way counts as inactive or inconclusive.

NC(=O)c1c(NC(=O)CN2CCOCC2)sc2c1CCC2	none (no result: BAZ2B inh)
CC1Cc2ccccc2N1C(=O)CSc1nnc(NC(=O)Cc2cccs2)s1 (configuration not stated)	BAZ2B inh inconclusive, PLK1 PBD block 30µM, PI5P4Ka inh inconclusive
c1cncc(-c2nn[nH]n2)c1	none
CCOC(=O)C1(CC)CC(CSc2nc3ccccc3[nH]2)OC1=O (configuration not stated)	BAZ2B inh inconclusive, JMJD2A Tudor inh 89µM
CCN(C(=O)CN1CC(C)OC(C)C1)c1c(N)n(Cc2ccccc2)c(=O)[nH]c1=O (configuration not stated)	none
CCN1c2ccccc2-c2nc(SCC(=O)Nc3cc(OC)cc(OC)c3)ncc2S1(=O)=O	none (no result: PLK1 PBD block, PI5P4Ka inh)
CN(Cc1ccccc1)c1ccc(-c2nc(-c3ccco3)no2)cc1[N+](=O)[O-]	none (no result: PLK1 PBD block, PI5P4Ka inh)
CCc1ccccc1NC(=S)N(Cc1cccc(C)c1)c1cccnc1	none
Cc1ccc(OCCN2C(=O)C(=O)c3cc(C)ccc32)cc1	BAZ2B inh 35.5µM, PLK1 PBD block inconclusive, JMJD2A Tudor inh 56.2µM, HP1b chromo inh inconclusive
O=S(=O)(Nc1cc(S(=O)(=O)N2CCOCC2)ccc1N1CCOCC1)c1ccc2c(c1)OCCO2	none
Cc1c(C=O)c2cc(OCc3ccccc3)ccc2n1C	none
Cc1oc(-c2cccc(Cl)c2)nc1CS(=O)(=O)CC(=O)NCc1ccccc1Cl	BAZ2B inh inconclusive (no result: PLK1 PBD block, PI5P4Ka inh)
COc1ccc(OCCN(C)Cc2c(O)ccc3ccccc23)cc1	PLK1 PBD block 8.44µM, JMJD2A Tudor inh inconclusive
CCCN(CCC)S(=O)(=O)c1ccc(C(=O)Nc2nnc(COC)o2)cc1	BAZ2B inh inconclusive
Clc1ccccc1OCc1nc(-c2ccncc2)no1	PLK1 PBD block 6.7µM
COc1ccc(C2C(C(=O)/C=C/c3ccco3)=C(O)C(=O)N2CCN2CCOCC2)cc1 (configuration not stated)	BAZ2B inh 79µM
O=C(CSc1nc2c([nH]c3ccccc32)c(=O)n1-c1cccc(Cl)c1)NCC1CCCO1 (configuration not stated)	none (no result: PLK1 PBD block, PI5P4Ka inh)
O=C(Cc1cccs1)Nc1ccc(-c2nc3ccccc3[nH]2)cc1	GCN5L2 inh inconclusive, PLK1 PBD block 30µM
CCc1ccccc1NC1=NCC(=O)N1C1CCCC1	BAZ2B inh inconclusive, PLK1 PBD block 30µM
O=C(O)C1=NN(c2ccccc2)C(=O)C1	BAZ2B inh inconclusive, JMJD2A Tudor inh 56µM, HP1b chromo inh inconclusive
O=[N+]([O-])c1cc2c(cc1CN1CCN(c3ccccc3F)CC1)OCO2	BAZ2B inh 56.2µM
CCS(=O)(=O)N1Cc2ccccc2CC1C(=O)Nc1ccc(F)c(F)c1 (configuration not stated)	none
O=C1/C(=C/c2ccc(F)cc2)SC(=S)N1Nc1ncc(C(F)(F)F)cc1Cl	JMJD2A Tudor inh 63.1µM (no result: PI5P4Ka inh)
CC(C)Cc1nccs1	none
CC(=O)Oc1ccc2c(c1)C(=O)CCCCCC(=O)O2	none (no result: BAZ2B inh, GCN5L2 inh, JMJD2A Tudor inh, HP1b chromo inh)
Cc1c(C)c2cc(Cl)c(O)c(CN(C)C)c2oc1=O	GCN5L2 inh 22.4µM, JMJD2A Tudor inh 17.8µM (no result: PI5P4Ka inh)
Cc1cn([C@H]2C[C@H](O)[C@@H](/C=C/C(=O)NCc3cccc4ccccc34)O2)c(=O)[nH]c1=O	none (no result: BAZ2B inh, GCN5L2 inh, JMJD2A Tudor inh, HP1b chromo inh)
Cc1ccc(C)c(NC(=O)CN(C)C(=O)c2ccc(S(=O)(=O)N3CCCCCC3)cc2)c1	none
CCc1ncc(CN2CCCC(C(=O)Nc3cccc(-c4cccc(C)c4)c3)C2)cn1 (configuration not stated)	JMJD2A Tudor inh 79µM
C=CCNC(=S)N1CCN(c2ncc3c(=O)c(C(=O)O)cn(CC)c3n2)CC1	JMJD2A Tudor inh 50µM (no result: PI5P4Ka inh)
CC(=O)OCCNc1cc(SCc2ccco2)c2nonc2c1[N+](=O)[O-]	BAZ2B inh inconclusive, PLK1 PBD block inconclusive, JMJD2A Tudor inh 50.1µM, PI5P4Ka inh inconclusive
N#CCc1ccc(C(=O)c2ccccc2F)s1	BAZ2B inh 50µM
COc1ccc(C2c3c(nc(CCCc4ccccc4)[nH]c3=O)Oc3ccc4ccccc4c32)cc1OC (configuration not stated)	none (no result: BAZ2B inh, GCN5L2 inh, PLK1 PBD block, PI5P4Ka inh, HP1b chromo inh)
Clc1ccc(SCNc2ccccc2Cl)cc1	PLK1 PBD block 9.47µM
Cc1cc(OCC(=O)NCC(c2ccc(F)cc2)N2CCOCC2)ccc1Cl (configuration not stated)	none
O=[N+]([O-])c1cccnc1N1CCCCC1	JMJD2A Tudor inh inconclusive
COc1ccc(N=C2S/C(=C\c3ccc(Cl)c([N+](=O)[O-])c3)C(=O)N2CCN(C)C)cc1	BAZ2B inh 16µM, JMJD2A Tudor inh 35µM, HP1b chromo inh 16µM
COc1ccc(CCNC(=O)C(C)SCC(=O)Nc2ccc(F)cc2)cc1 (configuration not stated)	none (no result: BAZ2B inh)
O=C(CCCN1C(=O)/C(=C/c2ccccc2Cl)SC1=S)N1CCCC1	BAZ2B inh 14.1µM, JMJD2A Tudor inh 14.1µM, HP1b chromo inh inconclusive
Cc1ccc(CNC(=O)Cn2ccn(-c3ccc(F)c(F)c3)c(=O)c2=O)cc1	BAZ2B inh inconclusive (no result: PLK1 PBD block, PI5P4Ka inh)
O=C1c2cccc3cccc(c23)C(=O)N1Cc1cccnc1	none
Cn1c(SCc2cccc([N+](=O)[O-])c2)nc2c(c1=O)SCC2	BAZ2B inh 70.8µM, JMJD2A Tudor inh 56.2µM
CCc1c(C)c2cc(Cl)c(O)c(CN(CC)CC)c2oc1=O	none (no result: PI5P4Ka inh)
CC(C)(CNC(=O)CNC(=O)c1ccccc1F)N1CCOCC1	none
CCCn1nnc(NC(=S)NC(=O)CC)n1	JMJD2A Tudor inh 2.8µM, HP1b chromo inh inconclusive (no result: PI5P4Ka inh)
CC(C)N(C(=O)[C@H]1C[C@H](CC(=O)NCc2ccco2)C(=O)N2CCc3c([nH]c4cc(-c5ccco5)ccc34)[C@]12C)C(C)C	JMJD2A Tudor inh 56.2µM, HP1b chromo inh inconclusive (no result: BAZ2B inh)
COc1ccc(C2(c3ccc(O)cc3O)CC(c3ccccc3Cl)NC(=S)N2)cc1 (configuration not stated)	BAZ2B inh 28µM, JMJD2A Tudor inh 50µM, HP1b chromo inh inconclusive

From PubChem BioAssay
